# PMC11062922 (Nature Chemical Biology, 2023)
# Like-named read-outs stand apart in the source and are kept apart here.
# Tests used:
# AURKB = conditions: read-out: apparent Kd, n = 1
# CDKL5 = conditions: read-out: apparent Kd, n = 1
# [1] = compound concentrations:100 nM and 1000 nM (sheet 'Lestaurtinib' of Supplementary Table 1),run:Lestaurtinib_02438_R3,Plate:MR008
# [2] = compound concentrations:100 nM and 1000 nM (sheet 'Lestaurtinib' of Supplementary Table 1),run:Lestaurtinib_02443_R2,Plate:MR009
# [3] = compound concentrations:100 nM and 1000 nM (sheet 'Lestaurtinib' of Supplementary Table 1),run:Lestaurtinib_02473_R1,Plate:MR010
# [4] = compound concentrations:100 nM and 1000 nM (sheet 'Lestaurtinib' of Supplementary Table 1),run:Lestaurtinib_02487_R1,Plate:MR012
# [5] = compound concentrations:100 nM and 1000 nM (sheet 'Lestaurtinib' of Supplementary Table 1),run:Lestaurtinib_02487_R2,Plate:MR012
# [6] = compound concentrations:100 nM and 1000 nM (sheet 'Lestaurtinib' of Supplementary Table 1),run:Lestaurtinib_02566_R1,Plate:MR014
# [7] = compound concentrations:100 nM and 1000 nM (sheet 'Lestaurtinib' of Supplementary Table 1),run:Lestaurtinib_02572_R1,Plate:MR015
substance,measurement,setting,value
Lestaurtinib,potency estimated from few doses,AURKB; [1],161 nM
same,potency estimated from few doses,"AURKB; compound concentrations:100 nM and 1000 nM (sheet 'Lestaurtinib' of Supplementary Table 1),run:Lestaurtinib_02443_R1,Plate:MR009",193 nM
same,potency estimated from few doses,AURKB; [2],260 nM
same,potency estimated from few doses,AURKB; [3],144 nM
same,potency estimated from few doses,AURKB; [4],224 nM
same,potency estimated from few doses,AURKB; [5],219 nM
same,potency estimated from few doses,"AURKB; compound concentrations:100 nM and 1000 nM (sheet 'Lestaurtinib' of Supplementary Table 1),run:Lestaurtinib_02496_R2,Plate:MR013",115 nM
same,potency estimated from few doses,AURKB; [6],273 nM
same,potency estimated from few doses,"AURKB; compound concentrations:100 nM and 1000 nM (sheet 'Lestaurtinib' of Supplementary Table 1),run:Lestaurtinib_02566_R2,Plate:MR014",297 nM
same,potency estimated from few doses,AURKB; [7],271 nM
same,potency estimated from few doses,"AURKB; compound concentrations:100 nM and 1000 nM (sheet 'Lestaurtinib' of Supplementary Table 1),run:Lestaurtinib_02572_R3,Plate:MR015",151 nM
same,potency estimated from few doses,"AURKB; compound concentrations:100 nM and 1000 nM (sheet 'Lestaurtinib' of Supplementary Table 1),run:Lestaurtinib_02577_R1,Plate:MR016",239 nM
same,potency estimated from few doses,"AURKB; compound concentrations:100 nM and 1000 nM (sheet 'Lestaurtinib' of Supplementary Table 1),run:Lestaurtinib_02584_R1,Plate:MR017",236 nM
same,potency estimated from few doses,"AURKB; compound concentrations:100 nM and 1000 nM (sheet 'Lestaurtinib' of Supplementary Table 1),run:Lestaurtinib_02584_R2,Plate:MR017",271 nM
same,potency estimated from few doses,"AURKB; compound concentrations:100 nM and 1000 nM (sheet 'Lestaurtinib' of Supplementary Table 1),run:Lestaurtinib_02584_R3,Plate:MR017",237 nM
same,potency estimated from few doses,"AURKB; compound concentrations:100 nM and 1000 nM (sheet 'Lestaurtinib' of Supplementary Table 1),run:Lestaurtinib_02601_R2,Plate:MR018",240 nM
same,potency estimated from few doses,"AURKB; compound concentrations:100 nM and 1000 nM (sheet 'Lestaurtinib' of Supplementary Table 1),run:Lestaurtinib_02606_R1,Plate:MR019",271 nM
same,potency estimated from few doses,"AURKB; compound concentrations:100 nM and 1000 nM (sheet 'Lestaurtinib' of Supplementary Table 1),run:Lestaurtinib_02624_R1,Plate:MR020",259 nM
same,potency estimated from few doses,"AURKB; compound concentrations:100 nM and 1000 nM (sheet 'Lestaurtinib' of Supplementary Table 1),run:Lestaurtinib_02624_R2,Plate:MR020",278 nM
same,potency estimated from few doses,"AURKB; compound concentrations:100 nM and 1000 nM (sheet 'Lestaurtinib' of Supplementary Table 1),run:Lestaurtinib_02624_R3,Plate:MR020",260 nM
same,potency estimated from few doses,"AURKB; compound concentrations:100 nM and 1000 nM (sheet 'Lestaurtinib' of Supplementary Table 1),run:Lestaurtinib_02724_R1,Plate:MR021",414 nM
same,potency estimated from few doses,"AURKB; compound concentrations:100 nM and 1000 nM (sheet 'Lestaurtinib' of Supplementary Table 1),run:Lestaurtinib_02724_R2,Plate:MR021",253 nM
same,potency estimated from few doses,"AURKB; compound concentrations:100 nM and 1000 nM (sheet 'Lestaurtinib' of Supplementary Table 1),run:Lestaurtinib_02724_R3,Plate:MR021",80.5 nM
same,potency estimated from few doses,"AURKB; compound concentrations:100 nM and 1000 nM (sheet 'Lestaurtinib' of Supplementary Table 1),run:Lestaurtinib_02741_R1,Plate:MR023",289 nM
same,potency estimated from few doses,"AURKB; compound concentrations:100 nM and 1000 nM (sheet 'Lestaurtinib' of Supplementary Table 1),run:Lestaurtinib_02741_R2,Plate:MR023",259 nM
same,potency estimated from few doses,"AURKB; compound concentrations:100 nM and 1000 nM (sheet 'Lestaurtinib' of Supplementary Table 1),run:Lestaurtinib_02748_R1,Plate:MR024",229 nM
same,potency estimated from few doses,"AURKB; compound concentrations:100 nM and 1000 nM (sheet 'Lestaurtinib' of Supplementary Table 1),run:Lestaurtinib_02748_R2,Plate:MR024",286 nM
same,potency estimated from few doses,"AURKB; compound concentrations:100 nM and 1000 nM (sheet 'Lestaurtinib' of Supplementary Table 1),run:Lestaurtinib_02752_R1,Plate:MR025",290 nM
same,potency estimated from few doses,"AURKB; compound concentrations:100 nM and 1000 nM (sheet 'Lestaurtinib' of Supplementary Table 1),run:Lestaurtinib_02765_R1,Plate:MR026",275 nM
same,potency estimated from few doses,"AURKB; compound concentrations:100 nM and 1000 nM (sheet 'Lestaurtinib' of Supplementary Table 1),run:Lestaurtinib_02765_R3,Plate:MR026",350 nM
same,potency estimated from few doses,"AURKB; compound concentrations:100 nM and 1000 nM (sheet 'Lestaurtinib' of Supplementary Table 1),run:Lestaurtinib_02766_R2,Plate:MR027",95.3 nM
same,potency estimated from few doses,"AURKB; compound concentrations:100 nM and 1000 nM (sheet 'Lestaurtinib' of Supplementary Table 1),run:Lestaurtinib_02768_R1,Plate:MR028",151 nM
same,potency estimated from few doses,"AURKB; compound concentrations:100 nM and 1000 nM (sheet 'Lestaurtinib' of Supplementary Table 1),run:Lestaurtinib_02768_R2,Plate:MR028",146 nM
same,potency estimated from few doses,"AURKB; compound concentrations:100 nM and 1000 nM (sheet 'Lestaurtinib' of Supplementary Table 1),run:Lestaurtinib_02768_R3,Plate:MR028",169 nM
same,potency estimated from few doses,"AURKB; compound concentrations:100 nM and 1000 nM (sheet 'Lestaurtinib' of Supplementary Table 1),run:Lestaurtinib_02795_R2,Plate:MR022",132 nM
same,potency estimated from few doses,"AURKB; compound concentrations:100 nM and 1000 nM (sheet 'Lestaurtinib' of Supplementary Table 1),run:Lestaurtinib_02795_R3,Plate:MR022",269 nM
same,potency estimated from few doses,"AURKB; compound concentrations:100 nM and 1000 nM (sheet 'Lestaurtinib' of Supplementary Table 1),run:Lestaurtinib_02802_R2,Plate:MR029",144 nM
same,potency estimated from few doses,"AURKB; compound concentrations:100 nM and 1000 nM (sheet 'Lestaurtinib' of Supplementary Table 1),run:Lestaurtinib_02802_R3,Plate:MR029",83.6 nM
same,potency estimated from few doses,"AURKB; compound concentrations:100 nM and 1000 nM (sheet 'Lestaurtinib' of Supplementary Table 1),run:Lestaurtinib_02896_R3,Plate:MR030",218 nM
same,potency estimated from few doses,"AURKB; compound concentrations:100 nM and 1000 nM (sheet 'Lestaurtinib' of Supplementary Table 1),run:Lestaurtinib_03172_R1,Plate:MR031",146 nM
same,potency estimated from few doses,"AURKB; compound concentrations:100 nM and 1000 nM (sheet 'Lestaurtinib' of Supplementary Table 1),run:Lestaurtinib_03172_R3,Plate:MR031",290 nM
same,potency estimated from few doses,"AURKB; compound concentrations:100 nM and 1000 nM (sheet 'Lestaurtinib' of Supplementary Table 1),run:Lestaurtinib_03252_R2,Plate:MR032",136 nM
same,potency estimated from few doses,"AURKB; compound concentrations:100 nM and 1000 nM (sheet 'Lestaurtinib' of Supplementary Table 1),run:Lestaurtinib_03260_R2,Plate:MR033",243 nM
same,potency estimated from few doses,"CDKL5; compound concentrations:100 nM and 1000 nM (sheet 'Lestaurtinib' of Supplementary Table 1),run:Lestaurtinib_02339_R1,Plate:MR001",72.5 nM
same,potency estimated from few doses,"CDKL5; compound concentrations:100 nM and 1000 nM (sheet 'Lestaurtinib' of Supplementary Table 1),run:Lestaurtinib_02339_R2,Plate:MR001",37.7 nM
same,potency estimated from few doses,"CDKL5; compound concentrations:100 nM and 1000 nM (sheet 'Lestaurtinib' of Supplementary Table 1),run:Lestaurtinib_02364_R1,Plate:MR002",5.84 nM
same,potency estimated from few doses,"CDKL5; compound concentrations:100 nM and 1000 nM (sheet 'Lestaurtinib' of Supplementary Table 1),run:Lestaurtinib_02364_R3,Plate:MR002",158 nM
same,potency estimated from few doses,"CDKL5; compound concentrations:100 nM and 1000 nM (sheet 'Lestaurtinib' of Supplementary Table 1),run:Lestaurtinib_02367_R2,Plate:MR003",373 nM
same,potency estimated from few doses,"CDKL5; compound concentrations:100 nM and 1000 nM (sheet 'Lestaurtinib' of Supplementary Table 1),run:Lestaurtinib_02367_R3,Plate:MR003",37.9 nM
same,potency estimated from few doses,"CDKL5; compound concentrations:100 nM and 1000 nM (sheet 'Lestaurtinib' of Supplementary Table 1),run:Lestaurtinib_02381_R1,Plate:MR004",135 nM
same,potency estimated from few doses,"CDKL5; compound concentrations:100 nM and 1000 nM (sheet 'Lestaurtinib' of Supplementary Table 1),run:Lestaurtinib_02381_R2,Plate:MR004",149 nM
same,potency estimated from few doses,"CDKL5; compound concentrations:100 nM and 1000 nM (sheet 'Lestaurtinib' of Supplementary Table 1),run:Lestaurtinib_02381_R3,Plate:MR004",269 nM
same,potency estimated from few doses,"CDKL5; compound concentrations:100 nM and 1000 nM (sheet 'Lestaurtinib' of Supplementary Table 1),run:Lestaurtinib_02407_R1,Plate:MR005",43.6 nM
same,potency estimated from few doses,"CDKL5; compound concentrations:100 nM and 1000 nM (sheet 'Lestaurtinib' of Supplementary Table 1),run:Lestaurtinib_02407_R2,Plate:MR005",167 nM
same,potency estimated from few doses,"CDKL5; compound concentrations:100 nM and 1000 nM (sheet 'Lestaurtinib' of Supplementary Table 1),run:Lestaurtinib_02437_R1,Plate:MR007",32 nM
same,potency estimated from few doses,"CDKL5; compound concentrations:100 nM and 1000 nM (sheet 'Lestaurtinib' of Supplementary Table 1),run:Lestaurtinib_02437_R2,Plate:MR007",113 nM
same,potency estimated from few doses,"CDKL5; compound concentrations:100 nM and 1000 nM (sheet 'Lestaurtinib' of Supplementary Table 1),run:Lestaurtinib_02437_R3,Plate:MR007",2.19 nM
same,potency estimated from few doses,"CDKL5; compound concentrations:100 nM and 1000 nM (sheet 'Lestaurtinib' of Supplementary Table 1),run:Lestaurtinib_02438_R1,Plate:MR008",8.7 nM
same,potency estimated from few doses,"CDKL5; compound concentrations:100 nM and 1000 nM (sheet 'Lestaurtinib' of Supplementary Table 1),run:Lestaurtinib_02438_R2,Plate:MR008",181 nM
same,potency estimated from few doses,CDKL5; [1],176 nM
same,potency estimated from few doses,CDKL5; [2],27.1 nM
same,potency estimated from few doses,"CDKL5; compound concentrations:100 nM and 1000 nM (sheet 'Lestaurtinib' of Supplementary Table 1),run:Lestaurtinib_02443_R3,Plate:MR009",41.7 nM
same,potency estimated from few doses,CDKL5; [3],70.4 nM
same,potency estimated from few doses,"CDKL5; compound concentrations:100 nM and 1000 nM (sheet 'Lestaurtinib' of Supplementary Table 1),run:Lestaurtinib_02473_R3,Plate:MR010",212 nM
same,potency estimated from few doses,"CDKL5; compound concentrations:100 nM and 1000 nM (sheet 'Lestaurtinib' of Supplementary Table 1),run:Lestaurtinib_02482_R1,Plate:MR011",33.6 nM
same,potency estimated from few doses,"CDKL5; compound concentrations:100 nM and 1000 nM (sheet 'Lestaurtinib' of Supplementary Table 1),run:Lestaurtinib_02482_R2,Plate:MR011",27.4 nM
same,potency estimated from few doses,CDKL5; [4],190 nM
same,potency estimated from few doses,CDKL5; [5],449 nM
same,potency estimated from few doses,"CDKL5; compound concentrations:100 nM and 1000 nM (sheet 'Lestaurtinib' of Supplementary Table 1),run:Lestaurtinib_02496_R1,Plate:MR013",14.9 nM
same,potency estimated from few doses,CDKL5; [6],298 nM
same,potency estimated from few doses,"CDKL5; compound concentrations:100 nM and 1000 nM (sheet 'Lestaurtinib' of Supplementary Table 1),run:Lestaurtinib_02566_R3,Plate:MR014",21.2 nM
same,potency estimated from few doses,CDKL5; [7],389 nM
